# Only some compounds are listed: those with a hit (about 7.5% of all), similar ones and a draw of the others.
# ELG1 genotoxic: induces genotoxicity in HEK293T cells with luciferase-tagged ELG1 | HEK293T ELG1-luciferase reporter, luminescence, 16 h | Potency, µM (series often up to 46 µM), actives largely listed as activators | AID 504466 | 1.3% of 330,000 active; note: nearly all actives have a fitted effect of over 60% in size
#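 Quantitative HTS format in 1536-well plates. HEK293T ELG1-luciferase reporter cells receive test compound and are incubated 16 hr at 37 °C, 5% CO2; ONE-Glo added, 30 min room temperature, then luminescence read.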
# Rab9 promoter act: activates the Rab9 promoter; Huh7 Rab9 promoter-luciferase reporter, luminescence, 24 h; Potency, µM (highest dose often 9.22 µM), hits mostly activators; 2.8% of 320,000 active; AID 485297; note: nearly all actives have a fitted effect of over 60% in size
#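 Huh7 cells stably carrying a Rab9 promoter-luciferase reporter, 1500 cells per well in OP-MEM I with 10% FBS, treated with compound 24 hours at 37C. Luciferase activity read by luminescence after 10 minutes with Amplite reagent.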
# SMN2 splice up: enhancers of SMN2 splice variant expression; HEK293 SMN2-luciferase splicing reporter, luminescence, 30-36 h; Potency, µM (series often up to 46.1 µM), usual class: activators; 2.8% of 210,000 active; AID 1458; note: nearly all actives have a fitted effect of over 55% in size
#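 HEK293 cells carry an SMN2 […]–luciferase reporter in which exon 7 inclusion puts luciferase in frame. Cells were plated 10-12 h before compound addition, then incubated 30-36 h at 37C. ONE-Glo luminescence was read; sodium butyrate at 4.5 mM final served as control.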
# FLuc counter: counter-screen for miR-21 project: firefly luciferase inhibitors or activators; P08659; purified FLuc, Km substrates, luminescence inhibition; Potency, µM (series often up to 57.5 µM), usual class: inhibitors; 6.9% of 360,000 active; AID 588342; note: nearly all actives have a fitted effect of over 55% in size
# Target sequence (P08659 whole entry, looked up): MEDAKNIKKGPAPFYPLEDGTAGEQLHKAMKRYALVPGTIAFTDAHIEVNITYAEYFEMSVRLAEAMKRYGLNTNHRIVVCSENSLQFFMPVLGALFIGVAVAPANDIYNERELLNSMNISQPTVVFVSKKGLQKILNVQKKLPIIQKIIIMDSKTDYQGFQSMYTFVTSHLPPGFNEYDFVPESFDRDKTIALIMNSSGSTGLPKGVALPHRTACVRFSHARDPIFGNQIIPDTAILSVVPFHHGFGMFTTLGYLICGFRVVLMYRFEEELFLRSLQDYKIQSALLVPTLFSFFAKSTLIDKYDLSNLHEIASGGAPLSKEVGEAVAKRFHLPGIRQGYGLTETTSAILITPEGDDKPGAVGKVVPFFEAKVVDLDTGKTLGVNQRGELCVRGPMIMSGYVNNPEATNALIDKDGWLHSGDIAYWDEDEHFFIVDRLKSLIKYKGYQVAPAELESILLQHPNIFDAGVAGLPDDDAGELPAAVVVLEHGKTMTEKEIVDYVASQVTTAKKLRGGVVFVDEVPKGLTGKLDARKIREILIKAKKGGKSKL
#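 Purified P. pyralis luciferase (10nM final) with 10uM D-luciferin and 10uM ATP (Km levels) in 50mM Tris acetate pH 7.5, 10mM Mg acetate, 0.01% Tween-20, 0.05% BSA; qHTS 6-point titration, ~60 µM downward; luminescence read.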
# NPC1 prom act: activates the NPC1 promoter; 2.4% of 320,000 active; Potency, µM (series often up to 9.22 µM), hits mostly activators; AID 485313; Huh7 NPC1 promoter luciferase reporter, 24 h; note: nearly all actives have a fitted effect of over 60% in size
#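 Cells: Huh7 expressing luciferase under the NPC1 promoter, 1500/well. Seeded 2 h, compound added, incubated 24 h at 37 °C. Luciferase reagent, 10 min ambient, then luminescence.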
# Numbers stand for hits; n = inactive; u = inconclusive; x = not tested or not shown; [ ] = another dose, or the depositor's remark. Calls come from the whole dose curve; as a rule, active = well fitted curve in the direction sought with a large enough effect; inconclusive = small, poorly fitted or top-dose-only effect, or another doubt; inactive = no such curve, though single readings can be large; an effect the other way counts as inactive or inconclusive.
SMILES,ELG1 genotoxic,Rab9 promoter act,SMN2 splice up,FLuc counter,NPC1 prom act
COCC(=O)Nc1cccc(C(F)(F)F)c1,n,n,3.55µM,n,n
Cc1ccc(C(=O)c2cnc3cc4c(cc3c2S(=O)(=O)c2ccccc2)OCCO4)cc1,n,n,n,1.7µM,n
COc1ccccc1C(=O)NNC(=O)c1ccncc1,n,n,n,n,n
Cc1oc(C)c2c(=O)cc(-c3ccc4c(c3)OCO4)cc(OC(=O)c3ccccc3Cl)c12,x,x,n,n,x
C/C(=N/NC(=O)c1ccc2c(c1)OCO2)c1cccc(NC(=O)C(C)(C)C)c1,n,n,n,17µM,n
N#Cc1cc2cc3c(cc2nc1SCC(=O)N1CCOCC1)OCO3,3.7µM,1.6µM,x,x,1.3µM
CCOC(=O)c1ccc(NC(=O)/C=C/c2cccs2)cc1,n,u,u,11µM,u
CN(C)C(/C=C/Nc1ccc(F)cc1F)=C(C#N)C#N,n,n,n,n,n
CCCCC(=O)NC1(C(F)(F)F)C(=O)N(CC(C)C)C2=C1C(=O)CC(C)(C)C2 (configuration not stated),n,n[1.84 µM],n,n,n
CCCCOC(=O)c1nnc(-c2ccccc2)o1,n,n,x,12µM,n
CCS(=O)(=O)Nc1ccc(-c2cn3c(C)csc3n2)cc1,x,x,x,19µM,x
Cc1ccc(Cc2nc3ccccc3nc2SCC(=O)N2CCc3ccccc32)cc1,x,x,x,n,x
COc1ccc(S(=O)(=O)N2CCC(C(=O)N[C@@H](C)C(=O)N3CCCCCC3)CC2)cc1,n,n,x,n,n
O=C(NC12CC3CC(CC(C3)C1)C2)c1ccc([N+](=O)[O-])cc1,n,n,x,n,n
NC(=O)C1CC(=O)N(c2ccc(OCC(=O)Nc3ccccc3F)cc2)C1 (configuration not stated),u,2.2µM,x,17µM,u
O=C(CSc1nc(-c2cccs2)cc(C(F)(F)F)n1)Nc1cc(OCC(F)(F)F)cc([N+](=O)[O-])c1,n,n,n,n,n
O=C(CSc1ccccc1)Nc1ccncc1,n,n,n,n,n
O=C(N/N=C/c1cccc(O)c1)c1csc2ccccc12,n,n,n,21.3µM,n
COC(=O)N1CCC[C@@]2(CCN(c3ccccn3)C2)C1,x,x,n,x,x
CCn1c(C)nc2cc(C(=O)OC)ccc21,n,n,x,n,n
CCCCC(=O)Nc1nnc(S(=O)(=O)N(CC)c2ccccc2)s1,n,n,x,n,n
Cn1cccc1-c1nc2ccc(NC(=O)c3ccc([N+](=O)[O-])cc3)cc2[nH]1,n,n,n,n,n
Cc1ccc(SCCCn2cncn2)cc1,n,n,n,n,n
CCOc1ccc(C(=O)Nc2ccc(S(=O)(=O)N3CCOCC3)cc2)cc1OCC,n,n,n,n,n
Oc1oc(-c2cccc3ccccc23)nc1/C=N/c1nccs1,n,n,n,n,n
SMILES,ELG1 genotoxic,Rab9 promoter act,SMN2 splice up,FLuc counter,NPC1 prom act
O=C(Nc1ccc2c(c1)OCCO2)C(=S)NCc1ccccc1,n,n,u,6.01µM,n
Cc1ccc(C(=O)N=c2sccn2C)cc1S(=O)(=O)N1CCOCC1,u,1.41µM,x,u,3.98µM
Cn1c(=O)[nH]c(=O)c2c1nc(SCC(N)=O)n2Cc1cccc(Br)c1,20.6µM,n,x,n,n
Cc1ccc2c(c1)c1c(n2C)-c2[nH]ncc2CC1,n,n,n,13µM,n
CN1CCN(C(=O)c2cc(COc3ccccc3)on2)[C@@H](c2ccccc2)C1,13µM,2µM,x,9.5µM,3.5µM
Cc1ccc(CNC(=O)Nc2cccc(C)c2)cc1,u,2.82µM,u,9.53µM,u
CCc1cc(=O)[nH]c(SC/C=C/c2ccccc2)n1,n,n,x,n,n
Cc1ccc2c(c1)c1c(n2C)C(C(N)=O)CCC1 (configuration not stated),n,n,n,n,n
N/C(=N\OC(=O)c1ccc(F)cc1)c1ccc(Br)cc1,u,u,n,2.69µM,u
COc1ccccc1NC(=S)NNC(=O)c1ccc(Cl)cc1Cl,n,n,15.8µM,10.7µM,n
CCCn1cc(SCC(=O)Nc2cc(C)on2)c2ccccc21,n,n,x,n,n
CCCC(=O)Nc1ccc(C(=O)COC(=O)C2CC2C)cc1 (configuration not stated),n,1.4µM,x,1.7µM,2µM
O=C(Nc1ccc2c(c1)CCC2)c1cc2ccccc2o1,1.64µM,1.26µM,12.6µM,1.35µM,1.26µM
C[C@H]1CN([C@@H](C)CO)C(=O)c2cccc(NC(=O)Nc3ccc(C(F)(F)F)cc3)c2O[C@@H]1CN(C)Cc1ccc(Cl)c(Cl)c1,n,x,x,x,x
Nc1nnc(SCC(=O)Nc2cccc(S(=O)(=O)N3CCOCC3)c2)s1,n,n,x,n,n
COc1cc(-c2noc(-c3cc4cc(F)ccc4oc3=O)n2)cc(OC)c1OC,x,x,x,n,x
CC1(CC(=O)N/N=C/c2ccc(-c3ccc(C(=O)O)cc3)o2)OCCO1,n,n,n,u,n
CC1CCN(C(=S)Nc2ccc(SC(F)F)cc2)CC1,n,n,22.4µM,1.07µM,u
COc1ccccc1NCC(=O)c1ccc(C)c(C)c1,n,n,x,17µM,n
Nc1nc(N)nc(-c2ccccc2)n1,n,n,n,n,n
O=C(c1cccc(COc2ccc(Cl)cc2Cl)c1)N1CCN(c2ccccn2)CC1,x,x,4µM,4.8µM,x
COC(=O)c1ccc2nc(-c3cccc(N)c3)cn2c1,u,1µM,x,0.6µM,0.5µM
COc1ccc(CCNC(=O)CSc2nc(N)cc(=O)[nH]2)cc1OC,n,n,n,n,n
Cc1nnc(N2CCN(c3ccccc3)CC2)c2c1nnn2Cc1ccc(F)cc1,x,x,n,n,x
C=CCn1c(/N=C/c2ccc3c(c2)OCO3)nc2ccccc21,n,n,n,6.7µM,n
SMILES,ELG1 genotoxic,Rab9 promoter act,SMN2 splice up,FLuc counter,NPC1 prom act
COc1ccc(C(=O)O)c(OC)n1,n,n,x,n,n
COc1ccc(C(=O)Nc2ccc3c(c2)OCCO3)cc1,u,0.708µM,1.78µM,0.849µM,0.447µM
CC(C)CNC(=O)CSc1nnc2ccccn12,n,n,n,n,n
CC(C)c1cc(C(=O)N/N=C/c2c[nH]c3ccccc23)n[nH]1,n,n,x,24µM,n
CC(C)Oc1ccc(CNC(=O)c2cccc(NC(=O)c3nsc4ccccc34)c2)cc1,x,x,x,9.5µM,x
COc1ccccc1/C=C/C(=O)OCC(=O)Nc1ccc(Cl)cn1,n,n,x,n,n
COCCNC(=S)Nc1ccc(N2CCOCC2)c(S(=O)(=O)Nc2ccccc2OC)c1,n,n,x,n,n
O=C(Nc1cccc(-c2cn3ccccc3n2)c1)c1cccc(Cl)c1,n,n,n,2.4µM,n
BrC(=C\c1ccccc1)/C=N/Nc1ccc2nncn2n1,n,n,x,13µM,n
COc1ccccc1-c1nnc(SCC(=O)N2CCCCC2)o1,n,n,x,n,n
CCn1cc(SCC(=O)Nc2cc(C)on2)c2ccccc21,n,n,n,n,n
COc1cc([N+](=O)[O-])ccc1NC(=O)CCCOc1ccccc1,n,n,n,n,n
O=C(Cn1nnc(-c2ccc(NC(=O)c3ccccc3F)cc2)n1)NCc1ccc(F)cc1,n,n,x,n,n
O=C(Cc1csc2ccccc12)NCc1ccccc1F,x,x,n,u,x
COCCCN1C(=O)c2ccc(C(=O)Nc3cccc(OC)c3)cc2C1=O,u,n,n,10.7µM,n
Cc1nc2ccccn2c1C(=O)Nc1ccc(Cl)cc1,u,u,n,24µM,u
